Screening data (PubChem BioAssay)
HP1b binding inh: inhibitors of HP1-beta chromodomain binding to methylated histone tails; P83916; AlphaScreen HP1-beta / biotin-H3K9me3 peptide binding; Potency, µM (top dose mostly 114 µM), for the others: at the top dose activity change, negative = inhibition, usual class: inhibitors; actives 0.56% (n = 390,000); AID 540317; note: nearly all actives have a fitted effect of over 70% in size
Target sequence (P83916 whole entry, looked up): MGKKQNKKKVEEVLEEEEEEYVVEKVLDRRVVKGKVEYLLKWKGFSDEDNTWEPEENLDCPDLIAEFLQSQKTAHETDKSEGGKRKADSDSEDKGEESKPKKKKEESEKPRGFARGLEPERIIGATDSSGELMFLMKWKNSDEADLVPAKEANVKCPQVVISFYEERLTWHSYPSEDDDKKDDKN
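AlphaScreen: HP1-beta (50 nM) preformed 30 min with biotin-H3(1-18)K9me3 peptide (50 nM) in PBS pH 7.4, 0.01% Tween-20. Compound added for 30 min at RT, then streptavidin donor/nickel chelate acceptor beads (10 ug/mL) for 30 min.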
L3MBTL1 block: blocks human L3MBTL1; actives 0.66% (n = 230,000); AlphaScreen L3MBTL1–H3K9me1 peptide binding; Q9Y468; Potency, µM (series often up to 57.1 µM), inactives show at the top dose activity, negative = inhibition, most hits filed as inhibitors; note: % is set by controls: 0 for no effect and ±100 for the full control effect; nearly all actives have a fitted effect of over 60% in size
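AlphaScreen proximity signal between nickel-chelate acceptor and streptavidin donor beads (final 10 ug/mL) reports binding of 50 nM L3MBTL1 to 75 nM biotin-H3 K9me1 peptide; complex incubated with compounds 30 min at room temperature; cefsulodin titration as control.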
JMJD2A Tudor: inhibitors of human JMJD2A Tudor domain | O75164 | AlphaScreen JMJD2A-Tudor / H3K4me3 peptide binding | Potency, µM (series often up to 114 µM), inactives show at the top dose activity change, negative = inhibition, hits mostly inhibitors | actives 4.4% (n = 390,000); note: % is set by controls: 0 for no effect and ±100 for the full control effect; nearly all actives have a fitted effect of over 50% in size
Sfp inh: Sfp phosphopantetheinyl transferase inhibition; Biochemical Sfp PPTase activity, qHTS; Potency, µM, without a hit: largest response in the series, negative = inhibition, most hits filed as inhibitors; actives 3.5% (n = 310,000); AID 1490;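 note: the enzyme is Sfp with the accession as filed and its product quenches rhodamine fluorescence; 0% = enzyme reaction without inhibitor and -100% = no enzyme wells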
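Step 1, compound plus 15 nM Sfp-PPTase, 15 min, room temperature. Step 2, add rhodamine-CoA (5 uM) and BHQ-2-YbbR (12.5 uM). Step 3, read 525/598 nm fluorescence at 0 and 30 min.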
G9a inh: blocks human histone lysine methyltransferase G9a; G9a H3K9 monomethylation, AlphaScreen, 2 h; Q96KQ7; Potency, µM (top dose mostly 102 µM), without a hit: at the top dose activity, negative = inhibition, usual class: inhibitors; actives 8.8% (n = 350,000); note: % is set by controls: 0 for no effect and ±100 for the full control effect; nearly all actives have a fitted effect of over 75% in size
Target sequence (Q96KQ7 913-1193 limits assumed): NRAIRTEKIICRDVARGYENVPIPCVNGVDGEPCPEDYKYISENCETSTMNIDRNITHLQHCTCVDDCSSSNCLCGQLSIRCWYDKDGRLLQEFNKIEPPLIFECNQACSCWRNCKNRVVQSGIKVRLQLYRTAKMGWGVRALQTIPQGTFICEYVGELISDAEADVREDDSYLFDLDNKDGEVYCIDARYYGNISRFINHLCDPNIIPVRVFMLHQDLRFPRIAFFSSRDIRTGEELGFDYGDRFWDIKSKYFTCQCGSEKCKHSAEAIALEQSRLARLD
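Enzyme 20 nM + cpd, 15 min RT; add b-H3K9 pep 500 nM / SAM 20 uM; 2 h RT; anti-H3K9me1 Ab 0.5 ug/mL + SA donor / anti-rabbit acceptor beads 20 ug/mL each, 10 min; AlphaScreen read.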
BAZ2B inh: BAZ2B (human) inhibition. AID 504333. Q9UIF8. AlphaScreen BAZ2B-H3K14Ac peptide displacement. actives 4.4% (n = 360,000). Potency, µM (top dose mostly 114 µM), inactives show at the highest dose activity change, negative = inhibition, hits mostly inhibitors; note: % is set by controls: 0 for no effect and ±100 for the full control effect; nearly all actives have a fitted effect of over 60% in size
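Compounds, titrated to a top concentration of 110 uM, were incubated 30 min at room temperature with preformed BAZ2B/acetyl-K14 H3 peptide complex (50 nM each). Proximity signal was measured by AlphaScreen after 20 min with beads.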
* marks the source's active call; other numbers are inactive results; ? = inconclusive; nt = not tested or not shown; [ ] = remark or other dose. This is a sample that favours compounds with a hit; in the whole collection about 12% have one here. Calls come from the whole dose curve; as a rule, active = well fitted curve in the direction sought with a large enough effect; inconclusive = small, poorly fitted or top-dose-only effect, or another doubt; inactive = no such curve, though single readings can be large; an effect the other way counts as inactive or inconclusive. Potency is the fitted concentration of half-maximal effect.

SMILES	HP1b binding inh	L3MBTL1 block	JMJD2A Tudor	Sfp inh	G9a inh	BAZ2B inh
Cc1cccc(NC(=O)c2sc3nc4c(cc3c2N)CN(C(C)C)CC4)c1	-19%	nt	50µM*	nt	14µM*	?
Cc1ccc(NC(=O)CSc2ncccc2C(=O)Oc2ccccc2Cl)cc1Cl	32%	nt	-13%	nt	?	2%
Cc1cc(C)n(C(=O)c2cccc([N+](=O)[O-])c2)n1	28%	8%	1%	6%	10%	-8%
COc1ccccc1-c1cncnc1NCc1ccccc1	nt	nt	nt	-24%	4%[0.501 µM]	nt
COc1cc(CC(C#N)(CO)c2nc3ccccc3[nH]2)ccc1OC(F)F (stereo not drawn)	12%	5%	-10%	9%	23%[59 µM]	9%
O=[N+]([O-])c1ccccc1NCCOc1ccccc1	-38%	-30%	?	-7%	?	22µM*
CNC(=S)N(CCc1c(C)[nH]c2ccc(Cl)cc12)Cc1cc(OC)c(OC)c(OC)c1	0%	-23%	?	1%	32µM*	?
OCC1CCCCN1CCNCc1cn[nH]c1-c1cccc2ccccc12 (stereo not drawn)	30%	-11%	-23%	11%	-50%	-14%
COc1ccc(-c2[nH]c(-c3ccc(C)cc3)nc2SCC(=O)NC2CCCC2)cc1	-7%	-21%	?	10%	50µM*	?
Cc1ccc(Nc2nc(N)nc(CN3CCN(Cc4ccc5c(c4)OCO5)CC3)n2)cc1C	-5%	-13%	?	6%	nt	40µM*
CC(c1ccco1)N(C(=O)c1ccccc1NS(=O)(=O)c1cccc([N+](=O)[O-])c1)c1ccccn1 (stereo not drawn)	15%	-12%	-24%	?	79µM*	-38%
O=C(c1cnccn1)N1CCC2(CC1)CCN(c1cccc(-c3ccccc3)c1)CC2	nt	nt	nt	-8%	-6%[12.7 µM]	nt
COc1cccc(-n2cc(C(=O)Nc3ccccc3C(N)=O)c3ccccc3c2=O)c1	-7%	nt	-29%	nt	-33%[59 µM]	-24%
Cc1cc(C)cc(NC(=O)C2CCC(CNC(=O)[C@@H]3Cc4ccccc4CN3)CC2)c1 (stereo partly drawn)	19%[57 µM]	nt	-3%	15%	-4%	-16%[57.1 µM]
Cc1ccc(Nc2cc(C)c3c(O)cccc3n2)cc1C	-21%	nt	?	50µM*	nt	45µM*
COc1cccc(N2CCN(c3ncnc4c3[nH]c3ccccc34)CC2C)c1 (stereo not drawn)	nt	-6%	nt	6%	?	?
CCOc1cc(C(c2c(C)[nH][nH]c2=O)c2c(C)[nH][nH]c2=O)ccc1OCc1ccc([N+](=O)[O-])cc1	4%	nt	?	3%	?	-31%
CC(=O)Nc1ccc(C(=O)NC2CCSc3ccccc32)cc1 (stereo not drawn)	26%	nt	-22%	6%	14µM*	-10%
CC(C)OC(=O)CSc1nnc(CNc2nc(-c3ccccc3)cs2)n1C	-19%	-4%	-25%	-28%	45µM*	?
CCOc1ccc(NC(=O)CN(C)C(=O)Cc2c[nH]c3ccccc23)cc1OCC	-17%	-3%	-26%	nt	50µM*	-7%
Cc1ccc(Cn2ncc3c(N4CCN(c5ccc(C)cc5)CC4)ncnc32)cc1	27%	4%	-17%	5%	?	-6%
COC(=O)c1ccc(C(NC(=O)OCc2ccccc2)/C(I)=C/[C@@H](C)C(=O)NCC2CC2)cc1 (stereo partly drawn)	nt	nt	nt	40%	nt	nt
COc1ccc2c(c1)C(=NNc1ccc(C(=O)O)cc1)c1cc(OC)ccc1-2	?	nt	50µM*	-18%	?	40µM*
COC(=O)[C@@H](Cc1ccccc1)NC(=O)[C@H]1CCC(=O)N1C(=O)OCc1ccccc1	30%	nt	-4%	17%	-9%[12.7 µM]	-26%
CCOc1ccc(CCNC(=O)CCCc2nnc3n(C)c(=O)c4sccc4n23)cc1OCC	16%	nt	-17%	nt	2%[59 µM]	3%
SMILES	HP1b binding inh	L3MBTL1 block	JMJD2A Tudor	Sfp inh	G9a inh	BAZ2B inh
CC(=O)N(C)c1ccc(N=Cc2c(O)ccc3ccccc23)cc1	17%	-9%	?	1%	4µM*	-29%
C=CCSc1nc2ccccc2n1C(=O)/C=C/c1ccc(OC)c(OC)c1	9%	3%	0%	28µM*	nt	5%
CCN1C(=O)[C@@H]2Cc3c([nH]c4ccccc34)C(c3ccc(OC)cc3)N2C1=S (stereo partly drawn)	1%	nt	?	11%	35µM*	-30%
CN(C(=O)Cn1cc(S(=O)(=O)N2CCN(c3ccccc3F)CC2)c2ccccc2c1=O)c1ccc(Cl)cc1	20%	nt	-11%	nt	-5%[59 µM]	-13%
Cc1ccc(-n2c3nc(=O)[nH]c(=O)c-3cc3cc([N+](=O)[O-])ccc32)cc1C	-10%	-2%	-18%	-27%	45µM*	8%
CC(C)(C)n1nnnc1CN1CCN(C(c2ccccc2)c2ccccc2)CC1	-10%	-13%	-11%	20%	0%[59 µM]	-28%
CC[C@@H](C)[C@H](NS(=O)(=O)c1cccc2ccccc12)C(=O)N[C@H](C=O)Cc1c[nH]c2ccccc12	nt	nt	nt	?	0%[59 µM]	nt
CCOC(=O)c1sc(NC(=O)OC)c(C(=O)OC)c1C	27%	14%	-7%	-9%	3%	2%
O=C(CCN1C(=O)c2ccc([N+](=O)[O-])cc2C1=O)Nc1ccc(O)cc1C(=O)O	1%	nt	-18%	?	50µM*	7%
Cc1cnc(C(=O)OCC(=O)Nc2oc(-c3ccccc3)c(-c3ccccc3)c2C#N)cn1	-11%	-2%	56µM*	17%	50µM*	-57%
N#Cc1ccc[n+](CC(=O)c2ccc(Cl)cc2)c1	36%	nt	-17%	11%	79µM*	-31%
Cc1cc2c(ncn2C)c(NS(=O)(=O)c2cc(Cl)ccc2Cl)c1C	35%	?	-10%	7%	8.9µM*	11%
CN(CC1CCOCC1)C(=O)CC1C(=O)NCCN1Cc1ccc(-c2ccccc2)cc1 (stereo not drawn)	31%	-1%	-12%	15%	4%	-12%
CCOC(=O)c1cc(-c2ccc(C)cc2)n(CC(=O)Nc2cc(C)ccc2C)c1C	51%	nt	6%	nt	1%[59 µM]	-3%
